According to PubChem BioAssay (EPA / NIEHS):
Where “and” joins values, the source holds several entries; their conditions need not be identical. Equal values may be shown once. The source holds several records for some structures; these can differ, active in one and inactive in another. Calls of active or inactive are those of the source. The calls were made as follows: active = hit-call score of the fitted dose curve at least 0.9, where 1 is the maximum; inactive = score below 0.9.

Experiments:
CD40, CD40 (gene 958) = assay: BSK_LPS_CD40: BioMAP Diversity Plus: LPS Assay for CD40 Biomarker Activity (AID 2283076); settings: primary human HUVEC with PBMC; actives raise or lower the signal
Procedure, shortened: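 HUVEC plus PBMC co-culture stimulated with LPS; CD40 quantified by ELISA 24 h after compound dosing. Fitting was bidirectional relative to DMSO. SRB staining of parallel cultures flagged overt cytotoxicity.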

[1] = read-out: E-selectin (Homo sapiens) (UniProt P16581); assay: BSK_LPS_Eselectin: BioMAP Diversity Plus: LPS Assay for Eselectin Biomarker Activity (AID 2283077); settings: primary human HUVEC with PBMC; actives raise or lower the signal
Procedure, shortened: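 Human umbilical vein endothelial cells co-cultured with PBMC under LPS stimulation; cell-surface E-selectin measured by ELISA 24 h after dosing. Change in either direction versus DMSO, with SRB total-protein staining in parallel cultures for cytotoxicity.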

[2] = read-out: Interleukin-8 (IL8), CXCL8 (gene 3576); assay: BSK_LPS_IL8: BioMAP Diversity Plus: LPS Assay for Interleukin-8 (IL8) Biomarker Activity (AID 2283078); settings: primary human HUVEC with PBMC; actives raise or lower the signal
Procedure, shortened: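 Human umbilical vein endothelial cells co-cultured with PBMC, LPS-stimulated, exposed to compound for 24 h. IL-8 quantified by ELISA; fitted in both directions against DMSO, with SRB total-protein staining of parallel cultures for cytotoxicity.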

[3] = BSK_LPS_SRB: Viability Assessment in the BioMAP Diversity Plus: LPS Assay (AID 2283079); settings: primary human HUVEC with PBMC;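 also: total protein by sulforhodamine B absorbance as a cytotoxicity measure; measured one day after compound addition; fitted in both directions against DMSO so loss or gain of signal counts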
Procedure, shortened: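 Co-culture of human umbilical vein endothelial cells and PBMC, read 24 h after dosing. Total protein by 0.1% SRB staining after 10% TCA fixation, absorbance at 560 nm; bidirectional fit against DMSO.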

[4] = read-out: Interleukin-1 alpha (IL1a), IL1A (gene 3552); assay: BSK_LPS_IL1a: BioMAP Diversity Plus: LPS Assay for Interleukin-1 alpha (IL1a) Biomarker Activity (AID 2283080); settings: primary human HUVEC with PBMC; actives raise or lower the signal
Procedure, shortened: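 Human umbilical vein endothelial cells co-cultured with PBMC and stimulated with LPS; IL-1a measured by ELISA 24 h after dosing. Bidirectional fitting against DMSO; cytotoxicity checked by SRB staining in parallel cultures.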

[5] = read-out: Monocyte Chemoattractant Protein-1 (MCP1), CCL2 (gene 6347); assay: BSK_LPS_MCP1: BioMAP Diversity Plus: LPS Assay for Monocyte Chemoattractant Protein-1 (MCP1) Biomarker Activity (AID 2283081); settings: primary human HUVEC with PBMC; actives raise or lower the signal;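 as to AC50: secreted MCP-1 protein quantified by ELISA in culture supernatant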
Procedure, shortened: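 Human umbilical vein endothelial cells co-cultured with PBMC, LPS-stimulated; secreted MCP-1 measured by ELISA 24 h after compound addition. Bidirectional curve fitting against DMSO baseline; SRB total-protein staining in parallel cultures for cytotoxicity.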

[6] = BSK_LPS_PGE2: BioMAP Diversity Plus: LPS Assay for Prostaglandin E2 (PGE2) Biomarker Activity (AID 2283082); settings: primary human HUVEC with PBMC; actives raise or lower the signal;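 as to AC50: secreted prostaglandin E2 measured by ELISA in LPS-stimulated co-culture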
Procedure, shortened: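 HUVEC plus human PBMC co-culture stimulated with LPS; secreted PGE2 quantified by ELISA 24 h after chemical dosing. Activity fitted bidirectionally against DMSO baseline; parallel SRB staining (0.1% SRB after 10% TCA fixation, 560 nm) flags overt cytotoxicity.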

[7] = read-out: Macrophage colony-stimulating factor (MCSF), CSF1 (gene 1435); assay: BSK_LPS_MCSF: BioMAP Diversity Plus: LPS Assay for Macrophage colony-stimulating factor (MCSF) Biomarker Activity (AID 2283083); settings: primary human HUVEC with PBMC; actives raise or lower the signal
Procedure, shortened: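 HUVEC–PBMC co-culture, M-CSF measured by ELISA 24 h after chemical dosing. Fitted in both directions relative to DMSO as negative control; overt cytotoxicity assessed by SRB total-protein staining in parallel cultures.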

[8] = read-out: Tissue Factor, F3 (gene 2152); assay: BSK_LPS_TissueFactor: BioMAP Diversity Plus: LPS Assay for Tissue Factor Biomarker Activity (AID 2283084); settings: primary human HUVEC with PBMC; actives raise or lower the signal
Procedure, shortened: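 Human umbilical vein endothelial cells co-cultured with PBMC were dosed with compound. Cell-surface CD142 was measured by ELISA 24 h later. Activity was fitted bidirectionally against DMSO, with SRB total-protein staining in parallel cultures for cytotoxicity.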

[9] = read-out: Tumor necrosis factor (Homo sapiens) (UniProt P01375); assay: BSK_LPS_TNFa: BioMAP Diversity Plus: LPS Assay for Tumour Necrosis Factor alpha (TNFa) Biomarker Activity (AID 2283085); settings: primary human HUVEC with PBMC; actives raise or lower the signal;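 as to AC50: TNFa protein level quantified by ELISA in the co-culture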
Procedure, shortened: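 Human umbilical vein endothelial cells co-cultured with PBMC and stimulated with LPS. TNFa was measured by ELISA 24 h after chemical dosing, fitted bidirectionally relative to DMSO.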

E-selectin (Homo sapiens), sequence (P16581 whole entry, looked up): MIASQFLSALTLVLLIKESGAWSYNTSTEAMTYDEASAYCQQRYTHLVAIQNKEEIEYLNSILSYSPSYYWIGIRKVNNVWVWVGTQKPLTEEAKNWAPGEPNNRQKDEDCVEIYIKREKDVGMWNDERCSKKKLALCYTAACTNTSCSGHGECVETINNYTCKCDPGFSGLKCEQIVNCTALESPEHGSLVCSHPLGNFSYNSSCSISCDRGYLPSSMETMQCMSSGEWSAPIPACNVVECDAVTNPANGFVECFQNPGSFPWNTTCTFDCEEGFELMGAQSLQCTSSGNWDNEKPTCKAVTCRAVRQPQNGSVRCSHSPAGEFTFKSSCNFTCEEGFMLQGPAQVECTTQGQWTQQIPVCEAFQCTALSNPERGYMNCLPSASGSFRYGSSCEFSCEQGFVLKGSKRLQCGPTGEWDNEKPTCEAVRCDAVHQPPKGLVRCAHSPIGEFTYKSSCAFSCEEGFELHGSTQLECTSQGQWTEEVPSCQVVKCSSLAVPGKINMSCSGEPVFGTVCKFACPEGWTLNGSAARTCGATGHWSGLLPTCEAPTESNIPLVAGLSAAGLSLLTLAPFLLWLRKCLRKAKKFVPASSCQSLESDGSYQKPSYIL
Tumor necrosis factor (Homo sapiens), sequence (P01375 whole entry, looked up): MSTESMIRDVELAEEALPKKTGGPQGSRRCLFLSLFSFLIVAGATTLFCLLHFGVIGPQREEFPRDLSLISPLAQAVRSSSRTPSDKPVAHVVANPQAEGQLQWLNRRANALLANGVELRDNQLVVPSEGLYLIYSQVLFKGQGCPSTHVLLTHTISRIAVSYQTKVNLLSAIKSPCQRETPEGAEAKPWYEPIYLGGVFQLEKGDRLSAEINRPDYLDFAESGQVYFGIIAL

Row | Structure (SMILES) | outcome (CD40, CD40 (gene 958)) | outcome [1] | outcome [2] | AC50 [3] | AC50 [4] | outcome [5] | outcome [6] | outcome [7] | AC50 [8] | outcome [9] | outcome [3] | outcome [4] | outcome [8] | AC50 (CD40, CD40 (gene 958)) | AC50 [1] | AC50 [2] | AC50 [5] | AC50 [7] | AC50 [9] | AC50 [6]
1 | COCc1c(C(C)C)nc(C(C)C)c(/C=C/[C@@H](O)C[C@@H](O)CC(=O)O)c1-c1ccc(F)cc1 | inactive | inactive | inactive | 0.023 µM (active) | 0.00777 µM (active) | inactive | inactive | inactive | 0.00778 µM (active) | inactive | – | – | – | – | – | – | – | – | – | –
2 | COc1ccc2nc(N)sc2c1 | inactive | inactive | inactive | – | – | inactive | inactive | inactive | – | inactive | inactive | inactive | inactive | – | – | – | – | – | – | –
3 | CCCCCCCCCCCCCCCC[N+](C)(C)CC | – | – | – | 1.62 µM (active) | 1.42 µM (active) | – | inactive | – | 2.36 µM (active) | – | – | – | – | 3.07 µM (active) | 5.7 µM (active) | 8.09 µM (active) | 2.58 µM (active) | 2.18 µM (active) | 4.58 µM (active) | –
4 | O=c1c2ccccc2oc2ccccc12 | inactive | inactive | inactive | – | – | inactive | inactive | inactive | – | inactive | inactive | inactive | inactive | – | – | – | – | – | – | –
5 | O=C(Cl)c1cc(C(=O)Cl)cc(C(=O)Cl)c1 | – | – | – | 30.5 µM (active) | 31 µM (active) | – | inactive | – | 33 µM (active) | – | – | – | – | 15.2 µM (active) | 31.2 µM (active) | 28.8 µM (active) | 29.9 µM (active) | 31.1 µM (active) | 36.7 µM (active) | –
6 | O=Nc1ccc(O)cc1 | inactive | inactive | inactive | – | – | inactive | inactive | inactive | – | inactive | inactive | inactive | inactive | – | – | – | – | – | – | –
7 | c1ccc(-c2ccccn2)nc1 | inactive | inactive | inactive | – | – | inactive | inactive | inactive | – | inactive | inactive | inactive | inactive | – | – | – | – | – | – | –
8 | Nc1ccc(N)c(Cl)c1 | – | inactive | inactive | 25.9 µM (active) and 32.6 µM (active) | 4.62 µM (active) and 33.4 µM (active) | – | – | – | 3.97 µM (active) and 3.44 µM (active) | inactive | – | – | – | 3.22 µM (active) and 2.55 µM (active) | 13.9 µM (active) | 7.92 µM (active) | 32.7 µM (active) and 32.2 µM (active) | 8.8 µM (active) and 15.4 µM (active) | 11.6 µM (active) | 20 µM (active) and 13 µM (active)
9 | CCO[Si](C)(OCC)OCC | inactive | inactive | inactive | – | – | inactive | inactive | inactive | – | inactive | inactive | inactive | inactive | – | – | – | – | – | – | –
10 | CC(C)(c1cc(Br)c(OCCO)c(Br)c1)c1cc(Br)c(OCCO)c(Br)c1 | – | inactive | inactive | 16.2 µM (active) | – | inactive | – | inactive | – | inactive | – | inactive | inactive | 11.9 µM (active) | – | – | – | – | – | 121 nM (active)
11 | O=C(c1ccc(O)cc1)c1ccc(O)cc1O | inactive | inactive | inactive | – | – | inactive | inactive | inactive | – | inactive | inactive | inactive | inactive | – | – | – | – | – | – | –
12 | S=C(NC1CCCCC1)NC1CCCCC1 | inactive | inactive | inactive | – | – | inactive | inactive | inactive | – | inactive | inactive | inactive | inactive | – | – | – | – | – | – | –
13 | C=CCOCC(O)CCl (stereo not given) | inactive | inactive | inactive | – | – | inactive | inactive | inactive | – | inactive | inactive | inactive | inactive | – | – | – | – | – | – | –
14 | c1ccc2c(c1)ccc1cc3c(ccc4ccccc43)cc12 | inactive | inactive | inactive | – | – | inactive | inactive | inactive | 0.0342 µM (active) | inactive | inactive | inactive | inactive | – | – | 1.84 µM (active) | – | – | – | –
15 | c1ccc2c(c1)ccc1ncccc12 | – | inactive | inactive | 20 µM (active) | 20 µM (active) | – | inactive | inactive | 6.01 µM (active) | inactive | – | – | – | 20 µM (active) | – | – | 3.97 µM (active) | – | – | –
16 | CC(C)C(=O)C(C)C | inactive | inactive | inactive | – | – | inactive | inactive | inactive | – | inactive | inactive | inactive | inactive | – | – | – | – | – | – | –
17 | CCCCC(CC)COCC1CO1 (stereo not given) | inactive | inactive | inactive | – | – | inactive | inactive | inactive | – | inactive | inactive | inactive | inactive | – | – | – | – | – | – | –
18 | N#[N+]c1ccc2c(S(=O)(=O)[O-])cccc2c1O | inactive | inactive | inactive | – | – | inactive | inactive | inactive | – | inactive | inactive | inactive | inactive | – | – | – | – | – | – | –
